{
  "source": "PubChem BioAssay (NCI)",
  "note": "About 83,000 compounds went through this panel and 20% of them were active in at least one assay; those are over-represented in the sample as a whole.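 Cells were grown in 96-well plates and exposed to the test compound at a single concentration for 48 hours; results are reported as percent growth, with values below 10 considered active.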 Unmarked numbers belong to inactive results. Activity calls are given as the source filed them.",
  "data": [
    {"system": "HL-60(TB) leukemia", "assay": "NCI-60 one-dose screen, 48 h (100 = growth as untreated, 0 = no growth, -100 = all killed)", "details": "10 µM unless noted", "values": [
      {"molecule": "CCCCCCNC(=O)Oc1ccc(/C(=C(/C)c2ccc(OC)cc2)c2ccc(OCCN3CCCCCC3)cc2)cc1", "growth": "-0.81% (active)"},
      {"molecule": "O=S(=O)(Nc1ccc2c(c1)OC(F)(F)O2)c1ccc(-c2cnc(C3CC3)o2)cc1", "growth": "3.85% (active)"},
      {"molecule": "CC(C)C[C@@H]1N[C@@]2(C(=O)Nc3ccccc32)[C@@H](c2ccc(F)cc2)[C@@H]1C(=O)c1ccc(O)cc1", "growth": "105%"},
      {"molecule": "Cc1cc2nc3c4cc(Cl)ccc4n(CC(=S)NCCN(C)C)c3nc2cc1C", "growth": "-63.4% (active)"},
      {"molecule": "COc1ccc(CCOc2cc3c(cc2OC)CCN(C(=O)NCc2cocn2)C3c2ccc(C)cc2C)cc1", "note": "(stereo not given)", "growth": "5.9% (active)"},
      {"molecule": "COc1ccc(-c2oc3cc(O)cc(O)c3c(=O)c2OC)cc1O", "growth": "-6.5% (active)"},
      {"molecule": "Cc1ccc2c(n1)C(=O)C(Cl)=C(Nc1cccc(C(C)C)c1)C2=O", "growth": "10.3%"},
      {"molecule": "O=C(NNc1nc2cc(F)c(F)cc2n2cccc12)c1ccncn1", "growth": "0.0559% (active)"},
      {"molecule": "OC1CCN(CCCOc2c3ccc(Cl)cc3nc3c2oc2ccccc23)CC1", "growth": "-35% (active)"},
      {"molecule": "COc1ccc2c(c1)oc1c3[nH]c4ccccc4c3c3c(c21)C(=O)N(O)C3=O", "growth": "53.3%"},
      {"molecule": "CNC(=O)c1cc(-c2ccc(NC(=S)Nc3cccc(C(F)(F)F)c3)cc2)nc2cccnc12", "growth": "109%"},
      {"molecule": "CCN(CC)CCN1C(=O)c2c(c3c4cc(Br)ccc4[nH]c3c3ccc4ccccc4c23)C1=O", "growth": "-35% (active)"},
      {"molecule": "NC(N)=Nc1ccc(Oc2cccc(NC(N)=Nc3ccc(I)cc3F)c2)cc1", "growth": "67.4%"},
      {"molecule": "O=C(NNc1nc2cc(F)cc(F)c2n2cccc12)c1ccncn1", "growth": "-7.85% (active)"},
      {"molecule": "CC1OC(O[C@@H]2[C@H](O)C(CO)OC(O[C@H]3COC(O[C@H]4CC[C@]5(C)[C@H]6CC[C@]78OC[C@@]9(CCC(C)(C)C[C@H]97)[C@H](O)C[C@@]8(C)[C@]6(C)CC[C@H]5C4(C)C)[C@@H](OC4OC(CO)[C@@H](O)[C@@H](O)[C@@H]4O)[C@@H]3O)[C@H]2OC2OC[C@@H](O)[C@@H](O)[C@@H]2O)[C@@H](O)[C@@H](O)[C@H]1O", "note": "(stereo not given in full)", "growth": "-61.4% (active)"},
      {"molecule": "Cc1cc(C)cc(NC2=C(Cl)C(=O)c3nc(C)ccc3C2=O)c1", "growth": "34.5%"},
      {"molecule": "CCCCCCNC(=O)Oc1ccc(/C(=C(\\C)c2ccc(Cl)cc2)c2ccc(OCCN(C)C)cc2)cc1", "growth": "-8.4% (active)"},
      {"molecule": "COc1ccc(-n2c(SCC(=O)Nc3ccc(-c4nc5ccccc5[nH]4)cc3)nc3ccccc3c2=O)cc1", "growth": "45.6%"},
      {"molecule": "CCOC(=O)c1c(Nc2ccccc2)nn2c(N)c(C#N)c(-c3ccccc3)nc12", "growth": "70.9%"},
      {"molecule": "O=C(CCCCCCNC(=O)c1csc(Br)n1)NO", "growth": "5.2% (active)"},
      {"molecule": "C[C@@H]1CN(c2ccc3ncc(C#Cc4cncc(C(=O)Nc5ccc(CN6CCN(C)CC6)c(C(F)(F)F)c5)c4)n3n2)C[C@H](C)O1", "growth": "-30.7% (active)"},
      {"molecule": "O=C(COc1cccc2cccnc12)Nc1ccc(C(=O)/C=C/c2ccc(Cl)cc2)cc1", "growth": "64.4%"},
      {"molecule": "COc1ccc(NC(=O)c2sc3nc(-c4cnccn4)cc(-c4cccs4)c3c2N)cc1", "growth": "56.2%"},
      {"molecule": "O=[N+]([O-])c1ccc(-c2nnc(SCc3ccc(O)c4ncccc34)o2)cc1", "growth": "13.7%"},
      {"molecule": "CC(C)SC1=NC(=C(C(=N1)NC2=ClC=CC=C2)C#N)C3=CC=CC=C3", "growth": "84.5%"},
      {"molecule": "Oc1ccc(CSc2nnc(-c3cnccn3)n2-c2ccccc2)c2cccnc12", "growth": "14.4%"},
      {"molecule": "O=C1C(c2ccccc2)=C(N2CCc3ccccc32)OC1(Cl)Cl", "growth": "-14.6% (active)"},
      {"molecule": "CC(=O)Nc1ccc(NC(=O)Nc2cccc(-c3nc(-c4ccc(NC(=O)c5cccnc5)cc4Cl)no3)c2)cc1C(F)(F)F", "growth": "-39.1% (active)"},
      {"molecule": "CCC(=O)Nc1ccc(-c2nc(-c3cccc(O)c3)c(-c3ccnc(Br)c3)[nH]2)cc1", "growth": "35.6%"},
      {"molecule": "NS(=O)(=O)c1ccc(-n2cc(CN3CCNCC3)nn2)cc1", "growth": "107%"},
      {"molecule": "O=C(/C=C/c1cccc(F)c1)c1cccc(OCCCCOc2cccc(C(=O)/C=C/c3cccc(F)c3)c2)c1", "growth": "101%"},
      {"molecule": "NC1=NC2(CCCC2)N(c2ccc(S(=O)(=O)Nc3nccs3)cc2)C(N)=N1", "growth": "102%"},
      {"molecule": "CNC(=O)c1cc(-c2ccc(NC(=S)Nc3cc(C(F)(F)F)cc(C(F)(F)F)c3)cc2)nc2cccnc12", "growth": "121%"},
      {"molecule": "CC(Nc1ncnc2ccc(-c3cnc(N)nc3)cc12)c1ccccc1", "note": "(stereo not given)", "growth": "35.3%"},
      {"molecule": "CN(C)c1ccc(/C=N/Nc2nc(N/N=C/c3ccc(N(C)C)cc3)nc(N3CCCCC3)n2)cc1", "growth": "-38% (active)"},
      {"molecule": "CC(C)(C)c1ccc(-c2nnc(-c3nc4ccccc4nc3Cl)o2)cc1", "growth": "13.6%"},
      {"molecule": "Oc1ccc(CSc2nnc(-c3ccncc3)o2)c2cccnc12", "growth": "8.26% (active)"},
      {"molecule": "C#CCOc1ccc(/C=N/Nc2nc(-c3ccc(OC)cc3)cs2)cc1", "growth": "60%"},
      {"molecule": "COc1cc(O)c2c(c1)/C=C/C[C@H](O)[C@H](O)C(=O)/C=C\\C[C@H](C)OC2=O", "growth": "-9.6% (active)"},
      {"molecule": "Cc1occc1-c1nc2s/c(=C\\c3cn(-c4ccccc4)nc3-c3ccccc3)c(=O)n2n1", "growth": "102%"}
    ]}
  ]
}
